Experimental data reported in PubChem BioAssay AID743279 (National Center for Advancing Translational Sciences (NCATS), 2014).
Among all 360,000 compounds or so, about 17,000 (4.7%) were called active. Inconclusive results (about 5%) are left out. Many of the other results were omitted from the sample, so actives are more common in it than they were. A number with no mark means an inactive call. Cut-off read from the data, not from the text of the source: active = activity change below about -50%; inconclusive = mostly about -30% to -49%; inactive = weaker than that.

Assay: qHTS for Inhibitors of Inflammasome Signaling: IL-1-beta AlphaLISA Primary Screen
Details: THP-1 LPS/ATP IL-1B secretion, 16 h; at 57.5 µM, hits give low values
Summary of the method: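 THP-1 cells pretreated 1 hr with compounds (up to 57.5 uM final), then stimulated with LPS (250 ng/mL final) plus ATP (1.25 mM final); secreted IL-1B measured by AlphaLISA after 16 hr, decreased signal indicating inhibition.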
% is set by controls: 0 for no effect and ±100 for the full control effect.

Row | SMILES | activity change
1 | CC1(C(=O)NS(=O)(=O)c2cccc(F)c2)CCN1C(=O)Cc1ccc(Cl)cc1Cl (configuration not stated) | -15.9%
2 | O=S(=O)(NCCc1csc(-c2ccccc2)n1)c1cccnc1 | 41.8%
3 | CCOC1=C2CN(S(=O)(=O)c3ccc(C)cc3)[C@H](c3cccs3)C[C@H]2[C@H]2C(=O)N(c3ccccc3)C(=O)[C@H]2C1 | 91.6%
4 | NC(N)=N/N=C/c1ccc(OCc2ccc(Cl)cc2Cl)cc1 | -97.9% (active)
5 | Cc1ccc(NC(=S)N2CCCC(c3ccccc3)=N2)cc1 | -20.4%
6 | CCCCc1nc2ccc(F)cc2cc1C | 8.78%
7 | CCCN(CCC)c1nc2c(C)cccn2c(=O)c1/C=C1/SC(=S)N(Cc2ccco2)C1=O | 8.74%
8 | Cc1ccc(CNC(=O)C(=O)c2cn(CC(=O)N3CCOCC3)c3ccccc23)cc1 | -24.4%
9 | Cc1cccc(N2CCN(c3ccc(NC(=O)/C=C\C(=O)O)cc3)CC2)c1 | -21.2%
10 | COC(=O)Cc1ccc(NC(=S)NCc2ccccc2)cc1 | 0.636%
11 | COC(=O)C(NC(=O)c1ccc(OC)cc1)(Nc1ncc(S(=O)(=O)c2ccc([N+](=O)[O-])cc2)s1)C(F)(F)F (configuration not stated) | -99.1% (active)
12 | O=C(Cn1cc(-c2nnnn2-c2ccc(Cl)cc2)c(=O)c2ccccc21)c1ccccc1 | 33.2%
13 | CCOCCCN(C)C1CCN(C(=O)c2oc3ccccc3c2NC(=O)Cc2cccc([N+](=O)[O-])c2)CC1 | -15.5%
14 | COCCNc1nc(Nc2ccccc2Cl)c2sc(-c3ccccc3)cc2n1 | -12.6%
15 | CCOCCCNC(=S)Nc1ccc2nc(N3CCN(CC)CC3)cc(C)c2c1 | 46.7%
16 | COCCNC(=O)C1CCCN(Cc2ccccc2Cl)CC1 (configuration not stated) | 21.5%
17 | Cc1ccc(COc2ccc(C(=O)NN)cc2)cc1 | -17.7%
18 | O=C(Nc1cc(-c2nc3ncccc3o2)ccc1Cl)c1ccco1 | 4.47%
19 | CC(C)NC(=O)/C(C#N)=C\c1ccc(N(C)C)c(Br)c1 | -7.21%
20 | Oc1ccc(-n2nnnc2SCc2c(F)cccc2Cl)cc1 | -11.4%
21 | C=C(C)COc1ccc(-c2nc(N)ncc2-c2ccccc2OC)c(O)c1 | -26.4%
22 | O=C(COc1ccccc1F)Nc1nc(-c2ccccn2)cs1 | 33.3%
23 | CN(C)CCN1CCN(c2cc(-c3cccc(Cl)c3)nc3ccnn23)CC1 | 6.44%

Row | SMILES | activity change
24 | C=CCSc1nnc(NC(=O)c2ccc(NC(C)=O)cc2)s1 | 1.35%
25 | CC(=O)OC1CCC2C3CCC4=C(CC(F)C(=O)C4)C3CCC12C (configuration not stated) | 5.77%
26 | CCCC1C(c2ccccc2)C(C#N)(C#N)C2(C#N)CC1(N)NC2=O (configuration not stated) | 3.18%
27 | COc1ccc(C(O)c2nc(-c3ccc4c(c3)OCO4)cs2)cc1 (configuration not stated) | -22.4%
28 | Cc1ccc(-c2ccnc3nc(Sc4ncc(C(F)(F)F)cc4Cl)nn23)cc1 | -65.2% (active)
29 | Cc1ccc(S(=O)(=O)N2CCN(c3ncnc4ccccc34)CC2)cc1 | -9.9%
30 | CC1(C)NC(=O)N(CC(=O)Nc2ccc(-c3ccccc3)cc2)C1=O | 4.98%
31 | O=C(Nc1ccc(N2CCOCC2)cc1)c1cccc2c(-c3ccc(F)c(F)c3)coc12 | -5%
32 | COc1cccc(CNC(=O)COC(=O)CN2C(=O)NC3(CCCCC3C)C2=O)c1 (configuration not stated) | 8.38%
33 | CCOC(=O)C1=C(N)N(c2ccc(C)cc2)C2=C(C(=O)CCC2)C1c1cccs1 (configuration not stated) | -55.3% (active)
34 | O=C(Cc1ccc(Cl)c(Cl)c1)Nc1ccc(SC(F)F)cc1 | -96% (active)
35 | CCCc1nc2c3ccccc3ccn2c1Cc1ccccc1C(F)(F)F | 17.7%
36 | C[C@@]12C(=O)N(c3cccc(Br)c3)C(=O)N1[C@H](c1ccc(Cl)cc1)[C@@H]1C(=O)N(C3CCCCC3)C(=O)[C@@H]12 | -60.3% (active)
37 | O=C(NN=Cc1ccc(N2CCOCC2)cc1)c1cc2ccccc2cc1O | -24%
38 | CN1CCn2cnc(C(=O)NCC(=O)OC(C)(C)C)c2C1=O | 3.21%
39 | CC(C)CNS(=O)(=O)c1ccc(C(=O)Nc2ccc3c(c2)OCO3)cc1 | -5.7%
40 | Cc1cnc(C(=O)OCc2c(C)cc(C(C)(C)C)cc2C)cn1 | -4.05%
41 | O=C(Nc1cccc(-c2nc3ncccc3o2)c1)c1ccco1 | -57% (active)
42 | COc1ccccc1C(=O)Nc1ccc(NC(=O)c2ccco2)c(C)c1 | -55.2% (active)
43 | O=C(CSc1ncnc2sccc12)N1CCN(C(=O)c2cccs2)CC1 | -0.616%
44 | CC(C)[C@@H](C(=O)OCC(=O)c1ccc2c(c1)NC(=O)CO2)N1C(=O)c2ccccc2C1=O | 25.8%
45 | CN1C(=O)/C(=C/c2ccco2)SC1=Nc1cccc(C(=O)O)c1 | 18.8%
46 | NC(c1ccccc1)c1csc(NC(=O)Nc2cccc(C(F)(F)F)c2)n1 (configuration not stated) | -106% (active)

Row | SMILES | activity change
47 | NC(=O)Cc1ccc2sc(-c3ccccc3)nc2c1 | -14.8%
48 | S=c1[nH]nc(-c2cccs2)n1/N=C/c1cccs1 | 2.13%
49 | CCc1cc(C(=O)N(CC)CC(=O)Nc2c(F)cccc2F)sc1C | -0.176%
50 | COc1ccc(C(CNC(=O)COc2ccc([N+](=O)[O-])cc2)N2CCCCC2)cc1 (configuration not stated) | -22.1%
51 | CN(C)CCCOc1ccc(-c2ccc3nccn3c2)cn1 | -5.3%
52 | COc1ccc(C(C)(O)c2nc(-c3ccc(C)c(C)c3)cs2)cc1 (configuration not stated) | 22%
53 | COC(=O)c1cc2n(n1)CCCNC2=O | -12.8%
54 | COCOCCn1cc(CN2CCS(=O)(=O)N(Cc3ccc(-c4ccc(OC)cc4)cc3)C(CC(C)C)C2=O)nn1 (configuration not stated) | -56.9% (active)
55 | CSCCC(NC(=O)COc1ccccc1)C(=O)N1CCN(c2cccc(C(F)(F)F)c2)CC1 (configuration not stated) | -61.8% (active)
56 | Cc1ccc(CN2CCN(Cc3cn(C)nc3-c3ccccc3)CC2CCO)o1 (configuration not stated) | 40.4%
57 | O=C(COC(=O)CN1C(=O)C2CCCCC2C1=O)Nc1ccc(F)c(F)c1F (configuration not stated) | 4.41%
58 | O=C1c2ccccc2C(c2nc3ccccc3[nH]2)N1c1ccccc1 (configuration not stated) | 81%
59 | O=C(c1ccc(=O)[nH]c1)N(Cc1ccco1)C1(C(=O)NC2CCCCC2)CCCCC1 | -5.54%
60 | CC1CC(C)CN(CCOc2cccc3ccccc23)C1 (configuration not stated) | -68.4% (active)
61 | CCCCCC1CCC(c2nnc(SCC(C)=O)o2)CC1 (configuration not stated) | 0.218%
62 | COc1cc(CC(=O)Nc2nc(-c3ccc(F)c(F)c3)cs2)cc(OC)c1OC | -57% (active)
63 | O=P(O)(CP(=O)(c1ccccc1)c1ccccc1)c1ccccc1O | -5.18%
64 | Cc1nc2ccccn2c(=O)c1NC(=O)c1ccc(Br)o1 | 9.2%
65 | COc1ccc(NC(=O)CC2SC(N3CCCCC3)=NC2=O)cc1OC (configuration not stated) | 3.71%
66 | COc1ccc(-c2c(C#Cc3ccccc3)c3ccccc3n2C)cc1 | -16.3%
67 | CC1CCC2(CC1)NC(=O)N(CC(=O)NCc1ccco1)C2=O (configuration not stated) | 5.54%
68 | COc1ccc(C(=O)OCC(=O)Nc2cccc(C(C)=O)c2)cc1OC | 20.1%
69 | CC(C)CC1C(=O)N(Cc2cn(Cc3ccco3)nn2)CCS(=O)(=O)N1Cc1ccc(-c2ccc(Cl)c(Cl)c2)cc1 (configuration not stated) | -82.3% (active)

Row | SMILES | activity change
70 | O=C1NC[C@H](Cc2ccc(O)cc2)N(C[C@H]2CCCN2C[C@H](Cc2ccccc2)N2C[C@H](Cc3ccccc3)N(CCc3ccccc3)C(=O)C2=O)C1=O | -12.9%
71 | Cc1ccc(NC(=S)NC(=O)c2ccc(-c3ccccc3)cc2)c(C)c1 | -50.2% (active)
72 | CC1CCCC(NC(=O)c2cccc(N3CCCC3=O)c2)C1C (configuration not stated) | 9.06%
73 | COc1ccc(CCN=C2SCC(=O)N2Cc2ccccc2)cc1OC | -10.8%
74 | CCNC(=O)C1(C)CCCN(Cc2noc(-c3ccccc3OC)n2)C1 (configuration not stated) | -5.34%
75 | CCCCCCCCNS(=O)(=O)CCNC1CCCCC1 | -65.1% (active)
76 | COC(=O)[C@]12CCCCC=C1N(Cc1ccco1)C(=O)[C@H](CC(=O)NCC1CCCCC1)C2 | -8.27%
77 | COCCNC(=O)CSc1nc(N)c(NC(=O)c2ccco2)c(=O)[nH]1 | 0.73%
78 | O=C(Cc1ccc(Br)cc1)N1CCN(c2ccccn2)CC1 | 8.64%
79 | CN1CCOC1c1ccc(C2OCCN2C)cc1 (configuration not stated) | 5.1%
80 | O=C(Nc1ccc(Cl)cc1)Nc1nnc(/C=C/c2ccccc2)s1 | 11.5%
81 | Cn1c(Nc2cccc(Cl)c2)nc2ccccc21 | -6.01%
82 | Cc1cn([C@H]2C[C@H](O)[C@@H](CNC(=O)[C@H](N)Cc3cccnc3)O2)c(=O)[nH]c1=O | 11.3%
83 | CC(=O)c1ccccc1NC(=O)COC(=O)C1COc2ccccc2O1 (configuration not stated) | 22.8%
84 | O=C(Nc1ccc(N2CCN(C(=O)c3ccccc3)CC2)c(Cl)c1)c1ncn[nH]1 | -4.07%
85 | Cc1nn(CC(=O)Nc2ccc(F)cc2)c(=O)c2ccccc12 | -1.55%
86 | O=C(CCCN1CCc2[nH]c3ccc(F)cc3c2C1)c1ccc(F)cc1 | -79.8% (active)
87 | CC(C)(C)OC(=O)C[C@@H]1C/C=C\C[C@@H](CC(=O)N(CCO)Cc2ccccc2)C(=O)N[C@H](Cc2ccccc2)COC1=O | -12.5%
88 | CC(C)(C)C(=O)CN1C2=NCCN2c2ccccc21 | 0%
89 | COc1cc(NC(=O)c2[nH]cnc2C(N)=O)cc(C(=O)Nc2cccc(C(F)(F)F)c2)c1 | -16%
90 | Cc1cccc(-c2nc(Nc3ccc(O)cc3)c3ccccc3n2)c1 | -81.3% (active)
91 | O=[N+]([O-])c1ccc(NCCCN2CCOCC2)c(Cl)c1 | -21.3%
92 | Cc1cc(Br)ccc1NC(=O)CCCOc1cc(=O)n(C)c2ccccc12 | -13.4%
